The source of these data is PubChem BioAssay (NCI).

The panel holds about 83,000 compounds, 20% with a hit somewhere; the sample as a whole holds those more often.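 Each cell line was grown in a 96-well plate and treated with one concentration of compound for 48 hours. Values below 10 were considered active.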 A number with no mark means an inactive call. Active and inactive are the calls of the source.

Among the test systems are NCI-H226 lung; HOP-62 NSCLC; NCI-H460 lung; HOP-92 NSCLC; NCI-H522 lung; A549/ATCC NSCLC; 786-0 renal; COLO 205 colon; DU-145 prostate; K-562 leukemia; MALME-3M melanoma; MDA-MB-231 breast; RXF 393 renal; SF-268 CNS; SF-295 CNS; SF-539 CNS; UACC-257 melanoma; M14 melanoma; NCI-H322M lung.
Common to all, as to experiment: NCI-60 one-dose screen, 48 h (100 = growth as untreated, 0 = no growth, -100 = all killed)
What all share (settings): 10 µM unless noted

For `Cc1ccc(S(=O)(=O)OCC#CCOS(=O)(=O)c2ccc(C)cc2)cc1`, the growth in the assay with NCI-H226 lung is 84.3%; in the assay on HOP-62 NSCLC it was -12.9% (active); with NCI-H460 lung, 13.4%; with HOP-92 NSCLC, 40.2%; in the assay on NCI-H522 lung it was -65.4% (active); with A549/ATCC NSCLC, 17.1%. Moreover, the growth in the assay on 786-0 renal is 74.5%; in the assay on COLO 205 colon, 52.6%; with DU-145 prostate, 52.2%; in the assay with K-562 leukemia it was 40.2%; with MALME-3M melanoma it was -65.9% (active); in the assay on MDA-MB-231 breast, 57.9%. Also, the growth was 58.6% in the assay with RXF 393 renal; 53.8% with SF-268 CNS; 42.2% in the assay on SF-295 CNS; 81.9% in the assay on SF-539 CNS; 66.8% in the assay with UACC-257 melanoma; 43.6% in the assay on M14 melanoma.
With `COc1cc(C=C2C(=O)NC(=S)NC2=O)cc(CN2CCCC2)c1O`, the growth in the assay with NCI-H226 lung is 103%; in the assay with NCI-H322M lung it was 105%; in the assay on HOP-62 NSCLC, 103%; in the assay with NCI-H460 lung, 109%; in the assay on HOP-92 NSCLC it was 92.8%; in the assay on NCI-H522 lung, 96.4%. Further, the growth is 96.6% in the assay on A549/ATCC NSCLC; 102% in the assay with 786-0 renal; 120% with COLO 205 colon; 113% in the assay with DU-145 prostate; 108% in the assay with K-562 leukemia; 108% in the assay on MALME-3M melanoma. For the same molecule, the growth was 111% in the assay with MDA-MB-231 breast; 103% with RXF 393 renal; 99.6% in the assay on SF-268 CNS; 104% in the assay on SF-295 CNS; 101% in the assay with SF-539 CNS; 98.8% in the assay on UACC-257 melanoma. Besides, the growth in the assay with M14 melanoma was 109%.
`CCOc1ncc([N+](=O)[O-])c(OCC)n1`: the growth in the assay with NCI-H226 lung was 107%; in the assay on NCI-H322M lung, 123%; with HOP-62 NSCLC, 104%; with NCI-H460 lung, 113%; with HOP-92 NSCLC, 82.2%; in the assay with NCI-H522 lung, 99.9%. Moreover, the growth is 98.9% in the assay with A549/ATCC NSCLC; 108% with 786-0 renal; 112% in the assay on COLO 205 colon; 123% in the assay on DU-145 prostate; 103% in the assay on K-562 leukemia; 129% in the assay on MALME-3M melanoma. The growth in the assay on MDA-MB-231 breast was 97.1%; in the assay on RXF 393 renal it was 122%; in the assay on SF-268 CNS, 118%; in the assay with SF-295 CNS, 116%; with SF-539 CNS, 102%; with UACC-257 melanoma, 102%. Also, the growth in the assay with M14 melanoma is 112%.
For `O=C(CCCCCCCC(=O)N1CCCCC1)N1CCCCC1`, the growth in the assay with NCI-H226 lung was 109%; in the assay on NCI-H322M lung it was 115%; in the assay on HOP-62 NSCLC, 110%; in the assay with NCI-H460 lung, 98.7%; in the assay on HOP-92 NSCLC, 98.8%; in the assay with A549/ATCC NSCLC it was 102%. Also, the growth is 105% in the assay with 786-0 renal; 113% with COLO 205 colon; 106% in the assay on DU-145 prostate; 114% in the assay on K-562 leukemia; 115% in the assay on MALME-3M melanoma; 94.1% in the assay with MDA-MB-231 breast. Also, the growth in the assay with RXF 393 renal was 123%; in the assay on SF-268 CNS it was 104%; with SF-295 CNS it was 117%; in the assay with SF-539 CNS, 103%; in the assay on UACC-257 melanoma, 89.3%; in the assay on M14 melanoma, 102%.
In the case of `CCOC(=O)c1ccc[nH]1`, the growth in the assay with NCI-H226 lung is 99.3%; in the assay with NCI-H322M lung it was 84.3%; in the assay on HOP-62 NSCLC it was 83.5%; with NCI-H460 lung, 105%; in the assay on HOP-92 NSCLC it was 80.4%; with NCI-H522 lung, 88.4%. Moreover, the growth is 93% in the assay on A549/ATCC NSCLC; 93.1% in the assay on 786-0 renal; 134% in the assay with COLO 205 colon; 116% in the assay with DU-145 prostate; 88.5% with K-562 leukemia; 87.7% with MALME-3M melanoma. Moreover, the growth with MDA-MB-231 breast was 126%; in the assay with RXF 393 renal it was 94.1%; with SF-268 CNS it was 100%; with SF-295 CNS, 114%; in the assay with SF-539 CNS it was 91.9%; with UACC-257 melanoma it was 90.8%. For the same molecule, the growth in the assay with M14 melanoma is 96.2%.
As to `Cc1cccc(N2C(=O)/C(=C/C(Cl)=C/c3ccc([N+](=O)[O-])cc3)SC2=S)c1C`, the growth in the assay with NCI-H226 lung is -38.1% (active); with NCI-H322M lung it was 82.2%; in the assay on HOP-62 NSCLC, 17.2%; in the assay on NCI-H460 lung it was 21%; in the assay on HOP-92 NSCLC, -28.1% (active); with NCI-H522 lung it was -29.3% (active). Further, the growth is 22.6% in the assay on A549/ATCC NSCLC; 1.63% (active) in the assay with 786-0 renal; -31.9% (active) in the assay on COLO 205 colon; 27.3% in the assay with DU-145 prostate; 3.9% (active) in the assay on K-562 leukemia; -8.54% (active) in the assay with MALME-3M melanoma. Moreover, the growth in the assay with MDA-MB-231 breast is -6.22% (active); in the assay on RXF 393 renal, -33.6% (active); with SF-268 CNS it was 40.5%; in the assay on SF-295 CNS, 22.3%; in the assay with SF-539 CNS, -3.16% (active); in the assay with UACC-257 melanoma it was 14.3%. For the same molecule, the growth with M14 melanoma is 22.5%.
As to `CCOC(=O)C/C(=N\Nc1cc(=O)[nH]c2ccc(OC)cc12)C(=O)OCC`, the growth was 97.6% in the assay on NCI-H226 lung; 94.9% with NCI-H322M lung; 105% in the assay on HOP-62 NSCLC; 100% with NCI-H460 lung; 87.2% with HOP-92 NSCLC; 109% with NCI-H522 lung. Also, the growth was 105% with A549/ATCC NSCLC; 107% in the assay on 786-0 renal; 114% with COLO 205 colon; 99.6% with DU-145 prostate; 89.3% in the assay on K-562 leukemia; 104% in the assay on MALME-3M melanoma. Moreover, the growth was 98.4% in the assay on MDA-MB-231 breast; 96.4% in the assay on RXF 393 renal; 98% with SF-268 CNS; 101% in the assay on SF-295 CNS; 90.9% with SF-539 CNS; 108% in the assay with UACC-257 melanoma.
For `Oc1c(I)cc(I)cc1CN(Cc1ccccn1)Cc1ccccn1`, the growth was 21.7% in the assay on NCI-H226 lung; 18.4% with NCI-H322M lung; 18.7% with HOP-62 NSCLC; 4.01% (active) in the assay with NCI-H460 lung; 24.4% in the assay with HOP-92 NSCLC; 11.5% with NCI-H522 lung. In addition, the growth in the assay on A549/ATCC NSCLC was 7.57% (active); with 786-0 renal, 18.2%; in the assay with COLO 205 colon, 16%; in the assay on DU-145 prostate, 29%; in the assay on K-562 leukemia it was 14.2%; in the assay with MALME-3M melanoma it was 17.1%. Besides, the growth is 33.4% in the assay with MDA-MB-231 breast; 46.7% with RXF 393 renal; 19.7% with SF-268 CNS; 23.5% with SF-295 CNS; 4.05% (active) with SF-539 CNS; 1.45% (active) in the assay with UACC-257 melanoma. Moreover, the growth with M14 melanoma was -16.6% (active).
Take `C1CCC(N2CN3c4nonc4N4CN(C5CCCCC5)CN5c6nonc6N(C2)C3C45)CC1` (stereo not given): the growth with NCI-H226 lung was 96.4%; in the assay on NCI-H322M lung, 95.6%; with HOP-62 NSCLC, 97.2%; in the assay on NCI-H460 lung it was 99.4%; in the assay with HOP-92 NSCLC it was 82.1%; in the assay with NCI-H522 lung, 92.1%. Moreover, the growth in the assay with A549/ATCC NSCLC is 92.4%; in the assay with 786-0 renal, 108%; with COLO 205 colon it was 107%; in the assay with DU-145 prostate it was 104%; with K-562 leukemia it was 82.1%; in the assay on MALME-3M melanoma, 91.5%. For the same molecule, the growth in the assay on MDA-MB-231 breast is 106%; in the assay with RXF 393 renal, 103%; with SF-268 CNS it was 96.5%; in the assay on SF-295 CNS, 91.6%; with SF-539 CNS, 101%; in the assay with UACC-257 melanoma, 99.2%. Also, the growth with M14 melanoma was 96%.
Regarding `Nc1nc2ccccc2c2c(=O)c3cc(Cl)ccc3sc12`, the growth in the assay on NCI-H226 lung was 92.7%; with NCI-H322M lung, 91.8%; in the assay on HOP-62 NSCLC, 89.7%; in the assay on NCI-H460 lung it was 86.2%; in the assay on HOP-92 NSCLC, 81.3%; in the assay on NCI-H522 lung, 93.4%. Besides, the growth with A549/ATCC NSCLC is 93.9%; in the assay with 786-0 renal, 98.5%; in the assay on COLO 205 colon, 114%; with DU-145 prostate, 14.6%; with K-562 leukemia, 96.1%; in the assay on MALME-3M melanoma it was 108%. In addition, the growth in the assay on MDA-MB-231 breast is 84.7%; in the assay on RXF 393 renal it was 108%; in the assay with SF-268 CNS, 13%; in the assay on SF-295 CNS it was 96.2%; in the assay on SF-539 CNS, 95.5%; in the assay on UACC-257 melanoma, 99.1%.
Take `CCN(CC)CCN1C(=O)c2c(c3c4ccccc4[nH]c3c3ccc4ccccc4c23)C1=O`: the growth was 87.5% in the assay with NCI-H226 lung; 87% in the assay with NCI-H322M lung; 55.3% in the assay on HOP-62 NSCLC; 16.3% in the assay on NCI-H460 lung; 66.2% in the assay on HOP-92 NSCLC; 67.8% in the assay on NCI-H522 lung. For the same molecule, the growth is -60.9% (active) with A549/ATCC NSCLC; -96.7% (active) in the assay with 786-0 renal; 78.7% in the assay with COLO 205 colon; -92.3% (active) in the assay with DU-145 prostate; -33% (active) in the assay with K-562 leukemia; -85.7% (active) with MALME-3M melanoma. In addition, the growth with MDA-MB-231 breast was -78.9% (active); in the assay on RXF 393 renal, 47.1%; in the assay with SF-268 CNS, -45% (active); in the assay on SF-295 CNS, 48.3%; in the assay with SF-539 CNS, -85.7% (active); with UACC-257 melanoma, 105%. Besides, in the assay on M14 melanoma, the growth was -85% (active).
